Source: PubChem BioAssay (National Center for Advancing Translational Sciences (NCATS))
Marburg entry inh – Marburg virus entry inhibition. Marburg virus pseudotyped entry inhibition, cell reporter. Potency, µM (top dose mostly 37.8 µM), for the others: top-dose activity change, negative = inhibition, actives largely listed as inhibitors. 300,000 tested, 1.8% active; calls by dose curve; tested in HEK293 cells; note: potency is the fitted concentration of half-maximal effect; % is set by controls: 0 for no effect and ±100 for the full control effect
Lassa entry inh – blocks Lassa virus binding to or entry into cells; Lassa virus pseudotype entry inhibition, cell reporter; Potency, µM (series often up to 37.9 µM), without a hit: at the highest dose activity change, negative = inhibition, hits mostly inhibitors; 300,000 tested, 1.2% active; AID 540256; calls by dose curve; tested in HEK293 cells; note: potency is the fitted concentration of half-maximal effect; % is set by controls: 0 for no effect and ±100 for the full control effect; nearly all actives have a fitted effect of over 50% in size
CHX counter – affects cycloheximide protein synthesis inhibition readout, counter-screen; 300,000 tested, 12% active; AID 2314; max response, %; cell reporter, cycloheximide protein synthesis inhibition counterscreen; in the data active = max response mostly above about 13%, no sharp cut-off; inactive = mostly below about 14%; note: read at 38.3 µM for the half of the compounds with a filed dose; 0% is about no effect
Shiga inhibitor – inhibitors of Shiga toxin in Vero cells. AID 2315. Vero cells, Shiga toxin protein synthesis inhibition reporter. 290,000 tested, 9.2% active. inhibition, % at 38.7 µM; in the data active = inhibition mostly above about 28%, no sharp cut-off; inactive = mostly below about 43%; note: 0% is about no effect
HCV inhibitor – inhibitors of hepatitis C virus infection; Huh7.5.1 HCVcc-Cre infection, luciferase reporter, 44 h; Potency, µM (titrated, usually from 41.8 µM), for the others: at the highest dose activity change, negative = inhibition, usual class: inhibitors; 340,000 tested, 3.4% active; active = well fitted inhibition curve with a large enough effect; inconclusive = small, poorly fitted or top-dose-only effect, or another doubt; inactive = no such curve, though single readings can be large or run the other way; note: potency is the fitted concentration of half-maximal effect; % is set by controls: 0 for no effect and ±100 for the full control effect
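Antiviral activity was scored by luciferase reporter output from cells infected with HCVcc-Cre (~0.5 moi) in presence of compound, 44 h infection period, cells seeded 1,000/well 4 h prior.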
FMDV antiviral – foot and mouth disease virus antiviral activity; AID 1159524; Potency, µM (titrated, usually from 57.9 µM), without a hit: top-dose activity change, negative = inhibition, usual class: inhibitors; 410,000 tested, 1.2% active; FMDV antiviral cell-based qHTS; calls by dose curve; tested in HEK293T cells; note: read-out not given here; potency is the fitted concentration of half-maximal effect; % is set by controls: 0 for no effect and ±100 for the full control effect; nearly all actives have a fitted effect of over 45% in size
* marks the source's active call; other numbers are inactive results; ? = inconclusive; / = no result given; ! = a repeat was not active; [ ] = remark or other dose. Rows were chosen to be rich in hits. Some 13% of all compounds tested hit in one or more screens of this group.

SMILES	Marburg entry inh	Lassa entry inh	CHX counter	Shiga inhibitor	HCV inhibitor	FMDV antiviral
O=C(Nc1cnc2ccccn2c1=O)c1ccc(F)cc1	?	?	32.6*	58.0*	15.3%	0.0%
CN(C)c1ccc(C(CNC(=O)c2ccccc2Cl)N2CCc3ccccc32)cc1 (stereo unspecified)	/	28.9%[46.1 µM]	/	/	/	14.5%
COc1cccc(CN2CCC(C(=O)N3CCN(c4ccccc4F)CC3)CC2)c1	-9.4%	1.5%	-1.5	17.6	2.7%	-13.4%
Cc1ccc(NC(=O)Cc2ccc(-n3c(C)nc4cccnc43)cc2)c(Cl)c1	/	6.7%[46.1 µM]	/	/	/	15.8µM*
COc1ccccc1CN1CCNC(=O)C1CC(=O)NC1Cc2ccccc2C1 (stereo unspecified)	12.0%[46.1 µM]	3.9%	-1.4	-10.7	-2.1%	6.9%
COc1ccc(C2CC(O)(c3ccccc3)Oc3cc(OC)c(OC)c(OC)c32)cc1 (stereo unspecified)	/	/	19.6*!	33.2	-26.0%	6.2%
CC(C)CSC1=NSC2=NC(=O)/C(=C\c3cccs3)C(=N)N12	?	?	67.5*	101.7*	?	6.4%
CC(CCc1ccco1)NC(=O)Nc1cccc(F)c1 (stereo unspecified)	-0.4%	?	20.5*	16.0	-25.1%	38.4%
O=C(COc1ccccc1[N+](=O)[O-])c1ccccc1	-13.8%[46.1 µM]	-4.4%	24.9*	25.2	1.7%	14.8%
Cc1cc2cc3c(cc2nc1SCC(=O)OC(C)C)OCCO3	?	-19.5%	8.3	-8.2	?	-2.7%
COc1cc(/C=N\NS(=O)(=O)c2ccccc2)cc(OC)c1OC	/	/	0.3	/	13.4%	0.1%
Cc1n[nH]c(C)c1CCOc1ccc(C(C)C)cc1	?	3.0%	32.0	49.3*	?	0.6%
CC1=C(C(=O)OCC(C)C)C(c2ccsc2)C2=C(CCCC2=O)N1 (stereo unspecified)	4.8%	-4.3%	1.0	-11.3	1.8%	-21.6%
Cc1ccc(S(=O)(=O)Nc2cccc3c2CCCC3)cc1	-7.0%	2.1%	1.3	-5.9	-2.6%	23.5%
CCOC(=O)CNC(=O)CSc1nc(-c2ccccc2)ns1	1.9%[46.1 µM]	-9.1%	9.5	6.0	12.6%	18.7%
O=C(N/N=C/c1c(O)n(Cc2ccco2)c(=O)[nH]c1=O)c1ccccc1	/	/	33.7*	79.9	6.3%	30.9%
COc1ccc(Nc2nc(-c3cccnc3)cs2)c(OC)c1	-1.5%	7.5%	37.5*	37.8*	?	40.9%
COc1ccc(S(=O)(=O)n2ccc(-c3ccc4c(c3)CCC(C)(C)O4)n2)cc1	?	?	2.7	19.2	-73.5%	-20.0%
Cc1ccc(NC(=O)C2CC3CCC2C3)c(Br)c1 (stereo unspecified)	/	/	32.6*	82.6*	-4.5%	55.1%
CC(NC(=O)c1ccccc1Cl)C1COc2ccccc2O1 (stereo unspecified)	-14.1%[46.1 µM]	16.0%	31.2*	51.0*	3.4%	45.6%
Cc1ccc(S(=O)(=O)/N=C2/C=C(C3C(=O)CC(C)(C)CC3=O)C(=O)c3ccccc32)cc1	?	-9.2%	40.9*	140.4*	-35.7%	-34.0%
Cc1cc(/C=C2\C(=O)NN(c3ccccc3)C2=O)c(C)n1-c1ccccc1O	/	/	34.5*	45.9*	?	6.8%
CN1CCN(c2nc(-c3cccs3)cs2)CC1	?	15.3%	27.1*	61.2	-22.7%	49.3%
CCn1c2ccccc2c2cc(/C=N/NC(=O)c3ccccc3C)ccc21	?	?	5.2	-4.2	5.62µM*	-9.2%
COc1cc2c(cc1NC(=O)COC(=O)[C@@H](NC(=O)c1ccccc1)C(C)C)oc1ccccc12	?	-25.2%	13.8	18.8	7.08µM*	-5.8%
SMILES	Marburg entry inh	Lassa entry inh	CHX counter	Shiga inhibitor	HCV inhibitor	FMDV antiviral
Cn1ccnc1SCC(=O)n1c2c(c3ccccc31)CCCC2	27.9%	-0.6%	1.6	-3.8	12.7%	-7.9%
CCC(=O)c1ccc2c(c1)N(CCCN(C)C)c1ccccc1S2	20.6µM*	?	/	/	?	-15.7%
Cc1cc(C)n(C(=O)c2c([N+](=O)[O-])c(C)nn2C)n1	19.1%	-18.0%	1.3	-2.5	17.3%	-2.7%
Cn1nccc1NC(=O)NC(=O)c1c(Cl)cccc1Cl	/	/	-0.5	-3.2	-2.4%	0.9%
CCOc1cc(C(=O)OCC(=O)Nc2c(C)cccc2C)ccc1OCC(=O)N1CCOCC1	0.7%	-8.3%	-2.7	0.9	0.0%	-12.3%
C/C(=N\NC(=O)c1cc(C)nc2ccccc12)c1ccc([N+](=O)[O-])cc1	12.8%[46.1 µM]	-8.0%[46.1 µM]	6.3	-1.1	-23.6%	-14.7%
COc1ccccc1-n1c(O)c(C=NCc2ccc3c(c2)OCO3)c(=O)[nH]c1=O	-11.7%	?	-1.7	-13.1	2.8%	-3.2%
CCCCc1ccc(NS(=O)(=O)c2cccs2)cc1	-0.4%	-11.9%	10.5	31.9	0.0%	3.6%
COc1ccccc1NC(=O)CSC1=Nc2ccccc2C2=NC(CC(=O)NCc3ccco3)C(=O)N12 (stereo unspecified)	/	-1.3%[46.1 µM]	/	/	/	30.5%
CCOC(=O)N/N=C\C=C\c1ccco1	20.5%[46.1 µM]	?	-0.4	-6.6	18.5%	17.4%
CC(C)c1ccc(CNc2ccc3c(c2)ncn3C)cc1	/	/	59.9*	103.7*	?	15.3%
COc1ccc(OC)c(NC(=O)c2cc3c(=O)n4ccccc4nc3n2C)c1	?	-6.6%[46.1 µM]	14.5	2.2	?	-12.3%
CC(NC(=O)COC(=O)Cc1ccc(Cl)cc1)c1ccccc1 (stereo unspecified)	-18.5%[46.1 µM]	-3.5%[46.1 µM]	/	/	24.0%	-3.2%
CCOc1ccccc1C(=O)NCCCN1CCN(CCCNC(=O)c2ccccc2OCC)CC1	21.8%	?	-3.6	1.1	10µM*!	5.9%
CC(=O)c1c(C)[nH]c(C(=O)NCCc2c[nH]c3ccccc23)c1C	-4.8%[46.1 µM]	-0.8%[46.1 µM]	39.1*	41.1*	?	26.2%
Cc1cc(C(=O)Nc2ccccc2)nn1C(C)(C)C	6.5%[46.1 µM]	-0.2%	42.6*	67.1*	-2.9%	11.9%
COc1cc(/C=C2\SC(N3CCC(C)CC3)=NC2=O)ccc1O	?	?	42.0*	15.3	-22.1%	22.5%
O=C(c1ccc(C(=O)N2CCOCC2)nc1)N1CCOCC1	-4.0%	4.0%	-2.5	10.3	6.9%	12.0%
Cc1c(C)n(Cc2ccccc2)c2ccc(C(=O)OCCN(C)C)cc12	?	6.3%[46.1 µM]	29.1*	67.6	?	11.3%
CCCCNC(=O)c1nc(-c2cc3ccccc3[nH]2)oc1-c1ccccc1	/	/	/	/	/	-24.6%
Oc1ccc(Br)cc1-c1cc(-c2ccccc2)n[nH]1	-25.2%	-10.6%	16.2*	15.7	?	3.7%
COc1cccc(C(=O)Nc2nc(-c3ccc4c(c3)OCO4)cs2)c1	/	/	3.0	16.2	-10.4%	-7.4%
Cc1ccc(C(=O)N2CCC(C)CC2)cc1C	?	-3.4%	17.3*	35.1*	10.3%	/
O=C(Nc1nc(-c2ccc3c(c2)OCCO3)cs1)c1ccc(Br)o1	/	/	/	/	/	88.1%
Cn1c(NCc2ccccc2O)nc2ccccc21	-13.8%[46.1 µM]	24.4%	38.4*	37.2	6.1%	42.2%
COC(=O)Nc1ccc(OCC(=O)N2CCOCC2)cc1	-8.4%	1.2%	-1.5	8.9	-4.1%	-3.0%
CN(CCCN1c2ccccc2CCc2ccccc21)CC(=O)c1ccc(Cl)cc1	/	/	15.4	11.8	/	4.1%
Cc1cccn2c(CNC3CCCc4ccccc43)c(C(=O)N3CCCCC3)nc12 (stereo unspecified)	10µM*	?	-1.9	-9.7	-4.9%	-17.5%
